The record followed here is PubChem BioAssay AID1903 (Southern Research Specialized Biocontainment Screening …, 2009).

SMILES strings stand for the structures. The campaign covered roughly 310,000 compounds. About 1,200 (0.39%) were called active. Only a sample is shown. Entries with a potency or affinity are not part of this list. Unmarked numbers belong to inactive results. How the calls were made is not given here.

The target in this test is Large T antigen (Simian virus 40) (UniProt P03070). The test can be described thus: SV40 large T antigen inhibitors, biochemical (AID 1903). Particulars: SV40 large T antigen ATPase/helicase inhibition assay; at 20 µM; stronger effect = higher value.
Sequence of Large T antigen (Simian virus 40) (P03070 whole entry, looked up): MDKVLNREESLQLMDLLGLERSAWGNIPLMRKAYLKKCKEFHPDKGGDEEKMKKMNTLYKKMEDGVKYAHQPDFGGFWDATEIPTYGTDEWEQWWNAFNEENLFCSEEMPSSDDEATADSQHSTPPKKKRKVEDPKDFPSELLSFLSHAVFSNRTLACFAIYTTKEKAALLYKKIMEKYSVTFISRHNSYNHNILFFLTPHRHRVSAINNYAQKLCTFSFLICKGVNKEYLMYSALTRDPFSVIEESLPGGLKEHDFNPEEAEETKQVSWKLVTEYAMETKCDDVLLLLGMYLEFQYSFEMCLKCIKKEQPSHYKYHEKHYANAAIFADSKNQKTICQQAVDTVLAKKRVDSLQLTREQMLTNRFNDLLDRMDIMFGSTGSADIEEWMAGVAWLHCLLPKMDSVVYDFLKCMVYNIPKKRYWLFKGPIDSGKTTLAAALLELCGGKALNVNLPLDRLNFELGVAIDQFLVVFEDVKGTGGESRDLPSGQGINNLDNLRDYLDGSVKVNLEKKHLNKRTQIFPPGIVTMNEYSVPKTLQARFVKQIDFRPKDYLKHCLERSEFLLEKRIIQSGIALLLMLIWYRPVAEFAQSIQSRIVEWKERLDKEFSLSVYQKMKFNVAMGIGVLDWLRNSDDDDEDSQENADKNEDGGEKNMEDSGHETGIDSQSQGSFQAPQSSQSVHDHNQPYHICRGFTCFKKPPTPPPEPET
Broadly, the inhibition is the drop in the measured response relative to a control, in per cent. Turning to `Cc1ccc(NC(=O)CN(C)C(=O)C2COc3ccccc3O2)cc1` (stereo not drawn), the inhibition was 6.98%.

For the compound `Cc1ccc(S(=O)(=O)NC2=NCN(CC(=O)O)CN2)cc1`, the inhibition is 7.75%.

With `CC(=O)n1cc([C@H]2C=C(C(=O)N3CCN(Cc4ccc5c(c4)OCO5)CC3)O[C@@H](OCCCCO)C2)c2ccccc21`, the inhibition is 21.8%.

Consider `CCOc1ccc(CNS(=O)(=O)c2ccc3c(c2)CC(=O)N3C)cc1`, for which the inhibition was 11.9%.

As to `CCOc1ccc(Oc2nc(Nc3ccc(C)cc3)nc(N(C)C)n2)nn1`, the inhibition is -0.33%.

Consider `COc1ccc(-n2ncc3c(=O)n(CC(=O)Nc4ccc(S(=O)(=O)N5CCOCC5)cc4)cnc32)cc1`, for which the inhibition was 5.14%.

Consider `COC(=O)C(N)Cc1ccc(O)c(O)c1` (stereo not drawn), for which the inhibition was 20.9%.

With `COC(=O)[C@@H](N)Cc1ccc(O)c(O)c1`, the inhibition was 10%.

For the compound `COC(=O)c1ccc(NC(=O)COc2cccc3c2OC(C)(C)C3)cc1`, the inhibition was -1.91%.

Take `COc1cc(/C=N\Nc2nc(-c3ccc(C)cc3)c(NC(C)=O)s2)ccc1O`: the inhibition is 35.9%.

Consider `CCOc1cc(/C=N\Nc2nc(-c3ccc(C)cc3)c(NC(C)=O)s2)ccc1O`, for which the inhibition was 26.6%.

`CC(=O)Nc1sc(N/N=C\c2ccccc2)nc1-c1cccs1`: the inhibition is 21%.

As for `CC(=O)Nc1sc(N/N=C\c2ccccc2Cl)nc1-c1cccs1`, the inhibition is 34.5%.

On to `CC(=O)Nc1sc(N/N=C\c2ccccc2F)nc1-c1cccs1`, for which the inhibition is 9.59%.

For `CC(=O)Nc1sc(N/N=C\c2cccc(Cl)c2)nc1-c1cccs1`, the inhibition was 18.8%.

As for `OCCN(CCO)c1ccc(C(c2ccc(Cl)cc2)c2ccc(N(CCO)CCO)cc2Cl)c(Cl)c1`, the inhibition was 2.12%.

On to `COC(=O)c1c(-c2ccccc2)noc1-c1ccccc1`, for which the inhibition was 8.1%.

For the compound `O=C(c1cccc(S(=O)(=O)N2CCOCC2)c1)N1CCCCCC1`, the inhibition is 0.39%.

As for `Cc1ccc(NC(=O)CN2CCc3cc4c(cc3C2C)OCCCO4)cc1` (stereo not drawn), the inhibition is 8.62%.

Regarding `CN1C(C(=O)Nc2ccc(OC(F)(F)F)cc2)=CC(c2ccco2)=NS1(=O)=O`, the inhibition is 8.59%.

With `COC(=O)c1sc2cc([N+](=O)[O-])cc(SCC(C)C)c2c1N`, the inhibition was 10.4%.

As for `COc1cc(Cl)cc(C#N)c1OCC(=O)O`, the inhibition was -0.11%.

As for `CC1=CC(=Nc2c(C)n(C)n(-c3ccccc3)c2=O)C=C(C)C1=O`, the inhibition is 2.58%.

Turning to `CC(=O)/C(N=Nc1c(C)n(C)n(-c2ccccc2)c1=O)=C(\C)O`, the inhibition was 1.99%.

Take `Cc1c(N=NC2=C(O)CC(C)(C)CC2=O)c(=O)n(-c2ccccc2)n1C`: the inhibition was 4.32%.

Consider `CCC(C)C1=CC(=Nc2c(C)n(C)n(-c3ccccc3)c2=O)C=C(C(C)CC)C1=O` (stereo not drawn), for which the inhibition was 4.02%.

As for `Cc1c(NCc2ccccc2O)c(=O)n(-c2ccccc2)n1C`, the inhibition was 29%.

Regarding `Cc1c(N=Nc2ccc(O)cc2)c(=O)n(-c2ccccc2)n1C`, the inhibition was 28%.

For `Cc1[nH]c2ccccc2c1N=Nc1c(C)n(C)n(-c2ccccc2)c1=O`, the inhibition is 6.57%.

With `Cc1c(N=NC2=C(O)CCCC2=O)c(=O)n(-c2ccccc2)n1C`, the inhibition was -2.74%.

Take `CCNC(=O)c1c(NC(=O)C2COc3ccccc3O2)sc2c1CCCC2` (stereo not drawn): the inhibition was -3.17%.

Consider `COc1ccc(/C=N/NC(=O)CNc2c(Br)cc(C)cc2Br)c(C(=O)O)c1OC`, for which the inhibition was -1.95%.

With `Cc1nc(-c2nc(-c3c(C(=O)NNC(=O)Nc4cccc(Cl)c4)noc3C)cs2)cs1`, the inhibition was 8.51%.

As to `Cc1ccc(C(=O)OCC(=O)N2CC(C)CC(C)C2)cc1S(=O)(=O)N1CCOCC1` (stereo not drawn), the inhibition is -0.25%.

With `COc1ccc(N(C(C)C(=O)Nc2ccc(S(=O)(=O)N3CCOCC3)cc2)S(C)(=O)=O)cc1` (stereo not drawn), the inhibition was 22.9%.

Take `Cc1ccc(S(=O)(=O)NNC(=O)Nc2ccc([N+](=O)[O-])cc2)c(C)c1`: the inhibition is 7.86%.

For the compound `NC(=O)COC(=O)CNC(=O)c1sc2ccccc2c1Cl`, the inhibition was 4.69%.

As for `c1ccc2cc(OCCOCCOc3ccc4ccccc4c3)ccc2c1`, the inhibition is 5.7%.

Consider `CCN(CC)c1ccc(/C=C2/C(=O)ON=C2C)cc1`, for which the inhibition is 29.4%.

`CC1=NN(c2cccc(F)c2)C(=O)/C1=C/c1ccc(N(C)C)cc1`: the inhibition is 8.44%.

On to `Cc1oc2ccccc2c1CC(=O)NCCCN(C)C`, for which the inhibition is -4.93%.

As to `Cc1cc(C)n(C(=O)CNC(=O)c2ccccc2F)n1`, the inhibition is 9.87%.

For `Cc1ccccc1NN=Nc1nc2c([nH]1)c(=O)n(C)c(=O)n2C`, the inhibition was 14.1%.

For the compound `Cc1ccc(NN=Nc2nc3c([nH]2)c(=O)n(C)c(=O)n3C)cc1`, the inhibition is 9.3%.

On to `OC(COc1c(F)cc(Br)cc1F)CN1CCOCC1` (stereo not drawn), for which the inhibition is 2.96%.

As for `O=C(CNC(=O)[C@@H]1Cc2ccccc2CN1)Nc1ccc2c(c1)OCCO2`, the inhibition is 10.2%.

Take `COCCCNC(=O)/C(C#N)=C/c1ccc(OCC(=O)O)c(OC)c1`: the inhibition was 34.6%.

In the case of `C/C=C/c1ccc(OCC(=O)O)c(OC)c1`, the inhibition is 10.3%.

As to `COc1cc(/C=C2/C(=N)N3C(c4ccccc4)=CSC3=NC2=O)ccc1OCC(=O)O`, the inhibition is 31%.

Regarding `Cc1ccc2nc(/C(C#N)=C/c3ccc(-c4ccccc4C(=O)O)o3)[nH]c2c1`, the inhibition was 24%.

Regarding `C/C=C/c1ccc(OCC(=O)OCC)c(OC)c1`, the inhibition is 10.1%.

Turning to `CCOc1cc(-c2c(C)c(C)nc(N)c2C#N)ccc1O`, the inhibition was 17.1%.

For `Cc1ccc2c(nc3s/c(=C\c4ccc(-c5ccccc5C(=O)O)o4)c(=O)n32)c1C`, the inhibition is 21.4%.

On to `CC1=C(C#N)c2nc(N)c(C#N)c(C)c2/C1=C\c1ccc(C)cc1`, for which the inhibition is 12.2%.

In the case of `Cc1c(C(=O)Nc2ccccc2F)sc2ncn(CC(=O)N3CCCCC3)c(=O)c12`, the inhibition is 7.79%.

Take `Brc1cccc(/C=N/Nc2nc(N3CCCCC3)nc(N3CCCCC3)n2)c1`: the inhibition is 3.51%.

`CCOC(=O)c1ccccc1NC(=S)N1CCN(C2CCCCC2)CC1`: the inhibition was 7.91%.

Turning to `Cc1ccc2cccc(Oc3ncnc4scc(-c5ccc(Cl)cc5)c34)c2n1`, the inhibition was 25.5%.

Consider `O=S(=O)(NCc1ccccn1)c1ccccn1`, for which the inhibition was 9.8%.

`CCn1cc(C(=O)N2CCN(c3ccccc3)CC2)c(=O)c2cc(S(=O)(=O)N3CCOCC3)ccc21`: the inhibition is 4.92%.

Regarding `CCOc1ccc(Br)cc1S(=O)(=O)Nc1cccnc1`, the inhibition was 11.2%.

For `O=C(NCCc1ccccn1)C1CC(=O)N(Cc2ccccc2Cl)C1` (stereo not drawn), the inhibition is 15.4%.

`Brc1ccccc1-n1nnc(-c2cccnc2)n1`: the inhibition was 12.4%.

`CCCCN(C(=N)N1CCCCC1)c1nc(C)c([N+](=O)[O-])c(=O)[nH]1`: the inhibition was 9.69%.

For the compound `Nc1cc(=O)[nH]c(SCC(=O)NNC(=O)Cc2ccccc2)n1`, the inhibition is 10.8%.

On to `O=c1[nH]c(NC2CCCCC2)c([N+](=O)[O-])c(=O)[nH]1`, for which the inhibition was 4.57%.

For `S=C1Cc2ccccc2C(c2ccc(Cl)cc2)N1` (stereo not drawn), the inhibition is 2.33%.

As for `CCn1c(SCC(=O)Nc2ccc(NC(C)=O)cc2)nnc1C1CC1`, the inhibition is 12.8%.

Consider `CCn1c(SCC(=O)Nc2ccc(F)cc2)nnc1C1CC1`, for which the inhibition was 3.39%.

Regarding `CCCCn1nnnc1SCC(=O)Nc1ccc(C)cc1`, the inhibition is -2.62%.

With `CCc1ccc(NC(=O)CSc2nnc(-c3cnccn3)n2C)cc1`, the inhibition is 14.9%.

Regarding `Cc1ccc(NC(=O)CSc2nnc(-c3cnccn3)n2C)cc1C`, the inhibition is 29.7%.

Regarding `CCn1nnnc1SCC(=O)Nc1ccc(N(C)C)cc1`, the inhibition is 37.7%.

With `CC(=O)Nc1ccc(NC(=O)CSc2nnc(C)c(=O)n2N)cc1`, the inhibition was 12.1%.

Consider `Cc1ccc(NC(=O)CSc2nnc(C)c(=O)n2N)cc1`, for which the inhibition is 14.2%.

With `O=C(CSc1ccc(-c2cccc([N+](=O)[O-])c2)nn1)NCc1ccccc1`, the inhibition is 11.8%.

As to `CCCc1cc(=O)oc2cc(OC3CCCCC3=O)ccc12` (stereo not drawn), the inhibition was 18.5%.

With `O=C(O)COc1ccc2c(c1)OCCO2`, the inhibition is -3.88%.

In the case of `CCOC(=O)c1sc2nc(CC(=O)OC)nc(NCCN(CC)CC)c2c1C`, the inhibition is 28.4%.

Turning to `Cc1cccc(NC(=O)CSc2nnc(-c3ccco3)c(-c3ccco3)n2)c1`, the inhibition is 35%.

Take `COc1ccc(NC(=O)CSc2nnc(-c3ccco3)c(-c3ccco3)n2)cc1OC`: the inhibition is 26.9%.

Take `COC(=O)/C=C1/C(=O)N/C(=N\c2nc(C)cc(C)n2)N1c1ccc(OC)cc1`: the inhibition is 3.13%.

Regarding `CCOc1cc(/C=N/NC(=O)c2cccc(S(=O)(=O)N3CCCC3)c2)ccc1OCC(=O)N(C)C`, the inhibition is 0.99%.

For the compound `CC(=O)Nc1ccc(/C=N/NC(=O)c2cccc(S(=O)(=O)N3CCOCC3)c2)cc1`, the inhibition is 8.56%.

Take `COc1cc(/C=N/NC(=O)c2cccc(S(=O)(=O)N3CCCC3)c2)cc(OC)c1O`: the inhibition is 37.9%.

For `O=C(N/N=C/c1cccnc1)c1cccc(S(=O)(=O)N2CCCC2)c1`, the inhibition was 17.7%.

Consider `COc1cc(/C=N/NC(=O)c2cccc(S(=O)(=O)N3CCCCC3)c2)cc(Br)c1O`, for which the inhibition was 10.6%.

Consider `O=C(N/N=C/c1ccccn1)c1cccc(S(=O)(=O)N2CCCC2)c1`, for which the inhibition was 9.14%.

`C/C(CC(=O)NC1CCCCCC1)=N\NC(=O)c1cnccn1`: the inhibition was 0.37%.

Consider `COC(CNC(=O)C(=O)Nc1cc2c3c(c1)CCN3C(=O)CC2)OC`, for which the inhibition is 6.3%.

Consider `COc1ccc(Cn2c(=O)[nH]c3cc(C(=O)NC4CCN(Cc5ccccc5)CC4)ccc32)cc1`, for which the inhibition was 1.67%.

`COc1ccc(C(CNC(=O)COc2ccc(F)cc2Br)N2CCCC2)cc1` (stereo not drawn): the inhibition was 5.54%.

Turning to `O=c1nc2n(c3cccc(Cl)c13)CCCCC2`, the inhibition was 5.2%.
